# From PubChem BioAssay AID743364 (National Center for Advancing Translational Sciences (NCATS), 2014)
# Calls of active or inactive are those of the source. The call rests on the fitted dose curve; in most records, active means well fitted curve in the direction sought with a large enough effect; inactive means no such curve, though single readings can be large or run the other way.
# Experiment: qHTS profiling of inhibitors of Plasmodium falciparum (3D7) proliferation (acoustic dispense)
# Conditions: P. falciparum 3D7 in erythrocytes, SYBR Green, 72 h; series mostly up to 49.8 µM; activity change: at the top concentration
# From the text: Plasmodium falciparum is a virulent malarial parasite that kills 1-2 million people worldwide each year. Transmitted by mosquitoes, the sporozoite form of the parasite enters the blood stream to infect hepatocytes, where they become merozoites that infect red blood cells (erythrocytes). Within erythrocytes, merozoites begin a […] cycle of growth and division, after which the parasite is released to infect new red blood cells. Gametocytes, which form within erythrocytes as well, circulate in the bloodstream and are ingested by the mosquito, thereby completing the life cycle. To profile malarial isolates for differential chemical responses and to identify inhibitors of malarial growth, an assay that measures P. falciparum growth and replication within erythrocytes was employed. This assay uses a DNA binding fluorescent dye (SYBR Green) to detect parasite DNA following cell lysis. Because mature erythrocytes lack DNA, only Plasmodium-derived DNA is detected.
# The SYBR Green viability assay was adapted from a method described previously (Plouffe et al., 2008). For screening 3 ul culture medium was dispensed into 1536 well black clear bottom plates (Aurora Biotechnologies) using a Multidrop Combi (Thermo Fisher Scientific Inc.), 23 nL of compounds in DMSO were added by an acoustic dispenser (EDC Biosystems), and 5 ul of erythrocytes infected with P. falciparum (0.3% parasitemia, 2.5% hematocrit final concentration) were added. The plates were incubated at 37 C in a humidified incubator in 5% CO2 for 72 h, and 2 ul lysis buffer (20 mM Tris HCl, 10 mM EDTA, 0.16% saponin, 1.6% triton X, 10X SYBR Green I supplied as 10,000X […] by Invitrogen) was added to each well. The plates were mixed for 25 sec with gentle shaking and incubated overnight at room temperature in the dark. The following morning, fluorescence intensity at 485(14) nm excitation and 535(25) nm emission wavelengths was measured on an EnVision (Perkin Elmer) plate reader. Plate reads were normalized relative to the control inhibitor (0.29 uM artemisinin) and vehicle (DMSO) wells present on each plate and then corrected by an algorithm using vehicle-only control plates at the beginning and end of the compound plate stack.
row,SMILES,activity change
1,COC(=O)[C@@]1(OC)C[C@@H]2O[C@@]1(C)n1c3ccccc3c3c4c(c5c6ccccc6n2c5c31)C(=O)N(C)C4,0.473% [at 16.5 µM] (inactive)
2,COC1=CC(C)=C[C@@H](C)[C@@H](O)[C@@H](C)CC(C)=CC=C[C@H](OC)[C@H]([C@@H](C)[C@@H](O)[C@H](C)[C@@]2(O)C[C@@H](O)[C@H](C)[C@@H](C(C)C)O2)OC1=O,1.19% (inactive)
3,CC(=O)N(O)CCCP(=O)(O)O,9.16% (inactive)
4,CC(C)(N)CNC(=O)CC1CCC2(CC1)OOC1(O2)C2CC3CC(C2)CC1C3 (stereo not given),0.389% (inactive)
5,C[C@H]1CCCC=CC2C[C@H](O)C[C@@H]2[C@H](O)C=CC(=O)O1 (stereo not given in full),-0.681% (inactive)
6,CC(=O)Nc1nnc(S(N)(=O)=O)s1,67.7% (inactive)
7,CC1=C(O)C(=O)C=C2C1=CC=C1[C@@]2(C)CC[C@@]2(C)[C@@H]3C[C@](C)(C(=O)O)CC[C@]3(C)CC[C@]12C,2.81% (inactive)
8,C[C@]12O[C@H](C[C@@]1(O)C(=O)O)n1c3ccccc3c3c4c(c5c6ccccc6n2c5c31)CNC4=O,0.751% [at 4.15 µM] (inactive)
9,CC(=Cc1csc(C)n1)[C@@H]1C[C@H]2O[C@@H]2CCC[C@H](C)[C@@H](O)[C@@H](C)C(=O)C(C)(C)[C@@H](O)CC(=O)O1,0.503% (inactive)
10,O=c1[nH]c2ccc(Cl)cc2c(N[C@@H]2CN3CCC2CC3)c1-c1nc2ccccc2[nH]1,0.942% (inactive)
11,O=C(C[C@@H]1NCCC[C@@H]1O)Cn1cnc2ccccc2c1=O,-1.69% (inactive)
12,C[C@@H]1C[C@@H]([C@H](O)CC2CC(=O)NC(=O)C2)C(=O)[C@@H](C)C1,-0.385% (inactive)
13,CC=C(C)C(=O)N[C@@H](c1ccccc1)[C@@H](O)C(=O)O[C@H]1C[C@@]2(O)[C@@H](OC(=O)c3ccccc3)[C@@H]3[C@]4(OC(C)=O)CO[C@@H]4C[C@H](O)[C@@]3(C)C(=O)[C@H](OC(C)=O)C(=C1C)C2(C)C,1.68% (inactive)
14,CN1C(=O)C[C@H](C(=O)N[C@@H](Cc2cnc[nH]2)C(=O)N2CCC[C@@H]2C(N)=O)NC1=O,94.2% (inactive)
15,CO[C@H]1CCC(O[C@H]2C[C@H]([C@]3(C)CC[C@]4(C[C@H](O)[C@@H](C)[C@@H]([C@@H](C)C=C(C)C(=O)[C@H](C)C[C@H](C)C(=O)O)O4)O3)O[C@]3(O[C@@H]([C@H]4O[C@@](O)(CO)[C@H](C)C[C@H]4C)C[C@H]3C)[C@H]2C)O[C@H]1C (stereo not given in full),-0.523% (inactive)
